Records with an inconclusive call do not appear. Entries that show only a call come without a potency. Calls of active or inactive are those of the source. The call rests on the fitted dose curve; in most records, active means well fitted curve in the direction sought with a large enough effect; inconclusive means small, poorly fitted or top-dose-only effect, or another doubt; inactive means no such curve, though single readings can be large; an effect the other way counts as inactive or inconclusive.

Experiment [1] is described as follows: qHTS to identify inhibitors of the type 1 interferon - major histocompatibility complex class I in skeletal muscle: primary screen against the NCATS Mechanism Interrogation Plate v5.0 (MIPE) Libary (AID 1347411). Further: nearly all actives have a fitted effect of over 65% in size. Further: potency means the concentration at half of the fitted maximal effect. In a few lines: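 Luminescence from HiBiT-tagged endogenous HLA-B*08:01 served as the MHC class I read-out. CRISPR-engineered C25cl48 human myoblasts received 4.0 ng/ml IFN-beta plus compound for 24 hrs, with an 11-point, 1:3 series topping at 46 uM final.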
A general note: Quantitative high-throughput screening tests each substance at several concentrations.

In experiment [2] the target is Calcium and integrin-binding protein 1 (Homo sapiens) (UniProt Q99828). In words: Primary qHTS for Identification of Calcium Integrin Binding Protein 1 (CIB1) Competitor (AID 1508620).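 Further: GST tagged CIB1 binding a fluorescein labelled alphaIIb integrin peptide tracer; top concentration of the series differs between compounds.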 The method in brief:
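CIB1-GST (1 uM final) and compound incubated 15 min at room temperature before adding FITC-alphaIIb peptide tracer (100 nM final). Competition for binding read by fluorescence polarization (ex 480, em 540) after another 15 min at room temperature.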

Chain of Calcium and integrin-binding protein 1 (Homo sapiens) (Q99828 whole entry, looked up): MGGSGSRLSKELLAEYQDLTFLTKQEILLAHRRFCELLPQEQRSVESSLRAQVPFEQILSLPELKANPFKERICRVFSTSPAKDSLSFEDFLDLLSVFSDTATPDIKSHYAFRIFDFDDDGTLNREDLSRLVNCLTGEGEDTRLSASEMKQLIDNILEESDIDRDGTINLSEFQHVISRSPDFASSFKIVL

For `CC(=O)OC1C(C)OC(Oc2c(-c3ccc(O)cc3)oc3cc(O)cc(O)c3c2=O)C(O)C1OC(C)=O` (stereo unspecified), the Potency entry in experiment [1] and in experiment [2] was “inactive” each time.

For the compound `COc1ccc(-n2c(C)c([N+](=O)[O-])c3ccc(O)cc32)cc1`, the Potency entry in experiment [1] and in experiment [2] was “inactive” throughout.

Consider `NC(=O)c1ccc2nc(-c3ccc(Oc4ccc(Cl)cc4)cc3)[nH]c2c1`, for which the Potency result in experiment [1] and in experiment [2] was “inactive” throughout.

Take `COc1cc(N2CCC(N3CCN(C)CC3)CC2)ccc1Nc1ncc(Cl)c(Nc2ccccc2S(=O)(=O)C(C)C)n1`: in experiment [1], the Potency was 18.6 µM (active). The Potency entry in experiment [2] was “inactive”.

Consider `CC(C)(C(=O)NCC(F)(F)C(F)(F)F)C(=O)N[C@@H]1C(=O)Nc2ccccc2-c2ccccc21`, for which the Potency entry in experiment [1] and in experiment [2] was “inactive” each time.

Regarding `CC(C)(C)c1cc(C(=O)O)c(NC(=O)Nc2ccc3[nH]ncc3c2)s1`, the Potency entry in experiment [1] and in experiment [2] was “inactive” each time.

Consider `Cc1c(NC(=O)c2ccc(C(C)(C)C)cc2)cccc1-c1cn(C)c(=O)c(Nc2ccc(C(=O)N3CCOCC3)cc2)n1`, for which the Potency result in experiment [1] and in experiment [2] was “inactive” in each case.

Regarding `COCCOc1nc(-c2ccc(Cl)c(Cl)c2)n(-c2ccc(NC(=O)CCl)cc2)n1`, the Potency in experiment [1] was 5.23 µM (active). For the same compound, the Potency entry in experiment [2] was “inactive”.

In the case of `COC1CCC(N(C(=O)C2CCC(C)CC2)c2cc(C3=CCCCC3)sc2C(=O)O)CC1` (stereo unspecified), the Potency result in experiment [1] and in experiment [2] was “inactive” each time.

Regarding `CC(C)(C)Cn1c(N)nc2ccc(-c3[nH]c(C(C)(C)C)nc3-c3ccc(F)cc3)nc21`, the Potency entry in experiment [1] and in experiment [2] was “inactive” in each case.

Regarding `O=C1C[C@@H](c2ccc(O)cc2)Oc2cc(O)cc(O)c21`, the Potency result in experiment [1] and in experiment [2] was “inactive” each time.

As for `C[C@]12CCC3c4ccc(O)cc4CCC3C1CCC2=O` (stereo partly specified), the Potency entry in experiment [1] and in experiment [2] was “inactive” each time.

Turning to `C[C@H](NC(=O)C(=O)Nc1ccccc1C(C)(C)C)C(=O)N[C@@H](CC(=O)O)C(=O)COc1c(F)c(F)cc(F)c1F`, the Potency in experiment [1] was 13.1 µM (active). For the same compound, the Potency entry in experiment [2] was “inactive”.

Source of the values: PubChem BioAssay (NCATS).
